Compounds with a hit are over-represented: about 10% of the library has one in this group of screens.
JMJD2A Tudor: JMJD2A Tudor domain (human) inhibition; AlphaScreen JMJD2A-Tudor / H3K4me3 peptide binding; Potency, µM (titrated, usually from 114 µM), for inactives: at the top dose activity change, negative = inhibition, hits mostly inhibitors; 390,000 tested, 4.4% active; AID 504339; further: potency means the concentration at half of the fitted maximal effect; on the % scale 0 is the no-effect control and ±100 the full control effect; nearly all actives have a fitted effect of over 50% in size
BAZ2B block: blocks human BAZ2B | Potency, µM (top dose mostly 114 µM), for inactives: at the highest dose activity change, negative = inhibition, hits mostly inhibitors | 360,000 tested, 4.4% active | AID 504333 | Q9UIF8 | AlphaScreen BAZ2B-H3K14Ac peptide displacement; further: potency means the concentration at half of the fitted maximal effect; on the % scale 0 is the no-effect control and ±100 the full control effect; nearly all actives have a fitted effect of over 60% in size
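Complex of BAZ2B and biotin-H3K14Ac (50 nM apiece) forms over 30 min at RT, then faces library compounds up to 110 uM for another 30 min; AlphaScreen beads added, 20 min dark incubation, luminescence read.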
CtBP-E1A inh: blocks the CtBP interaction with E1A; AlphaScreen GST-E1A/His-CtBP binding, 1536-well; active compounds read low; activity change, % (concentration not given with the values); 340,000 tested, 0.49% active; in the data active means activity change below about -65%; inconclusive means mostly about -30% to -63%; further: on the % scale 0 is the no-effect control and ±100 the full control effect
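Homogeneous bead-based format: GST-tagged E1A captured on glutathione donor beads, His-tagged CtBP on nickel acceptor beads; compounds precede bead addition by 2 h at 37 °C.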
HP1b chromo inh: inhibitors of HP1-beta chromodomain binding to methylated histone tails; Potency, µM (doses to about 114 µM), inactives show at the top dose activity change, negative = inhibition, most hits filed as inhibitors; AlphaScreen HP1-beta / biotin-H3K9me3 peptide binding; P83916; 390,000 tested, 0.56% active; further: potency means the concentration at half of the fitted maximal effect; nearly all actives have a fitted effect of over 70% in size
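HP1-beta protein (50 nM final) preincubated 30 min at room temperature with biotinylated H3(1-18)K9me3 peptide (50 nM) in PBS pH 7.4, 0.01% Tween-20, then compound added for 30 min. AlphaScreen streptavidin donor/nickel chelate acceptor beads (10 ug/mL final), 30 min dark, luminescence read.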
G9a block: G9a (human) methyltransferase inhibition; G9a H3K9 monomethylation, AlphaScreen, 2 h; 350,000 tested, 8.8% active; Q96KQ7; Potency, µM (top dose mostly 102 µM), inactives show at the highest dose activity, negative = inhibition, actives largely listed as inhibitors; further: potency means the concentration at half of the fitted maximal effect; on the % scale 0 is the no-effect control and ±100 the full control effect; nearly all actives have a fitted effect of over 75% in size
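G9a (20 nM) preincubated 15 min RT with compounds, then 500 nM biotinylated H3K9 peptide and 20 uM SAM added; 2 h RT reaction. Monomethyl-H3K9 product detected by AlphaScreen with anti-H3K9me1 antibody, streptavidin donor and anti-rabbit IgG acceptor beads.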
Six1-Eya2 blk: blocks human Six1 binding to Eya2 | activity change, % (no concentration beside the values) | Q15475+O00167 | 360,000 tested, 0.56% active | AlphaScreen GST-Six1/His-Eya2 binding, biochemical; active compounds read low; in the data active means activity change below about -65%; inconclusive means mostly about -30% to -63%; further: on the % scale 0 is the no-effect control and ±100 the full control effect
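Six1/Eya2 binding was read as AlphaScreen signal after compounds were pinned into GST-Six1 plus His-tagged Eya2 (5X stock 250/500 nM) in pH 8.0 Tris/NaCl/TCEP buffer, beads added, then incubated 1 h, 37 C, dark.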
* = called active by the depositor; [ ] = remark or other dose. Unless noted, the call rests on the fitted dose curve; in most records, active means well fitted inhibition curve with a large enough effect; inconclusive means small, poorly fitted or top-dose-only effect; inactive means no such curve, though single readings can be large or run the other way.

`CCOC(=O)c1cc(C#N)c(SCC(=O)O)[nH]c1=O` gave JMJD2A Tudor 32µM*, BAZ2B block inconclusive, CtBP-E1A inh 0, HP1b chromo inh 12%, G9a block inconclusive and Six1-Eya2 blk -15.
For Cc1cccc(C)c1N1C(=O)CC(N2CCN(S(=O)(=O)c3ccccc3F)CC2)C1=O (stereo unspecified) the results were JMJD2A Tudor -17%, HP1b chromo inh 31% and Six1-Eya2 blk 6.
`COc1ccccc1NC(=O)Nc1nnc([C@H]2C[C@H](O)[C@@H](CO)O2)s1` gave CtBP-E1A inh -1 and Six1-Eya2 blk -4.
`O=C(CCS(=O)(=O)c1ccccc1)Nc1nc2ccc(F)cc2s1` gave JMJD2A Tudor -3%, BAZ2B block 13%, CtBP-E1A inh -3, HP1b chromo inh 27%, G9a block -8% and Six1-Eya2 blk 5.
C=CCN(CC=C)c1ccc(N2C(=O)C3CCCCC3C2=O)cc1[N+](=O)[O-] (stereo unspecified) was read as JMJD2A Tudor inconclusive, BAZ2B block inconclusive, CtBP-E1A inh -8, HP1b chromo inh -17%, G9a block 22µM* and Six1-Eya2 blk -12.
For CC(=O)NS(=O)(=O)c1ccc(NC(=O)/C=C/c2ccc(C)o2)cc1 the results were JMJD2A Tudor 35µM*, BAZ2B block -20%, CtBP-E1A inh 1, HP1b chromo inh inconclusive, G9a block 22µM* and Six1-Eya2 blk -11.
Screening Cc1cc(=O)c2c(O)c(O)ccc2o1 returned JMJD2A Tudor 3.2µM*, BAZ2B block inconclusive, CtBP-E1A inh 1, HP1b chromo inh 7%, G9a block 1.8µM* and Six1-Eya2 blk 3.
`Cc1nnc(SCC(=O)Nc2ccc(Br)cn2)[nH]c1=O` gave JMJD2A Tudor -19%, BAZ2B block 5%, CtBP-E1A inh 27, HP1b chromo inh 56%, G9a block 50µM* and Six1-Eya2 blk 8.
CC(=O)Nc1cccc(/C(C)=N/NC(N)=S)c1 was read as JMJD2A Tudor -3%, BAZ2B block -13%, CtBP-E1A inh 4, HP1b chromo inh -6%, G9a block 32µM* and Six1-Eya2 blk 0.
Screening COc1ccc(S(=O)(=O)NCCCn2ccnc2)cc1C(C)(C)C returned JMJD2A Tudor -16%, BAZ2B block -32%, CtBP-E1A inh -11, HP1b chromo inh 17%, G9a block 12% and Six1-Eya2 blk 1.
`Cc1cccc(NS(=O)(=O)c2ccc3c(c2)OCC(C(=O)N2CCCC2)O3)c1C` (stereo unspecified) gave JMJD2A Tudor -14%, BAZ2B block -14%, HP1b chromo inh 13% and G9a block 5%[59 µM].
Cc1[nH]c2ccccc2c1-c1csc(N)n1 was read as JMJD2A Tudor -32%, BAZ2B block inconclusive, CtBP-E1A inh -22, HP1b chromo inh 5%, G9a block 79µM* and Six1-Eya2 blk -2.
For COc1ccc(CN2CCN(Cc3ccccc3F)CC2)c(OC)c1 the results were JMJD2A Tudor 1.3µM*, BAZ2B block 20µM*, CtBP-E1A inh 3, HP1b chromo inh inconclusive, G9a block 50µM* and Six1-Eya2 blk -3.
CCc1ccc(Nc2nnc(SCC(=O)Nc3cccc(S(=O)(=O)NC4=NCCCCC4)c3)s2)cc1 was read as JMJD2A Tudor -32%, BAZ2B block -30%, CtBP-E1A inh -4, HP1b chromo inh 9%, G9a block 6.3µM* and Six1-Eya2 blk -10.

Screens (PubChem BioAssay)
